The source of these data is PubChem BioAssay.

The inhibition is the relative decrease from the control value, in per cent.

Unmarked numbers belong to inactive results. For some of these results: Potency and affinity values are given separately. The source made the active and inactive calls. Unless noted, no rule for the calls is given here.

Experiment [1] in a line: antimalarial activity against Dd2 strain (AID 2302;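 active = growth inhibition above 50% at the single 2 µM test dose, taken to imply half-maximal potency below 2 µM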;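 also: 0% = DMSO untreated growth and 100% = chloroquine plus artemisinin killed control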). Particulars: P. falciparum Dd2 in RBCs, LDH growth readout, 72 h; at 2 µM; stronger effect = higher value.
Experiment [2] is described as follows: HepG2 cytotoxicity, primary screen, cytotoxicity control for P. falciparum antimalarial project, cell-based, ATP luminescence (AID 2303;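 active = inhibition above 50%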;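 also: 0% = DMSO wells and 100% = digitonin-killed cells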). Particulars: HepG2 viability, 24-48 h, at 10 µM, stronger effect = higher value.
For experiment [3], the target named is L-lactate dehydrogenase (Plasmodium falciparum (isolate CDC / Honduras)) (UniProt Q27743). The experiment in a line: PfLDH activity inhibition – cell lysate, 3D7 strain, counter-screen for P. falciparum growth inhibition project (AID 2304).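 Also: 0% = vehicle and 100% = reference inhibitor.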 The note with it: P. falciparum 3D7 crude extract, LDH APAD/NBT absorbance; at 2 µM; stronger effect = higher value.
Experiment [4] is described as follows: inhibition of 3D7 malaria parasite growth – strain 3D7 (AID 2306).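 Also: 0% = DMSO wells and 100% = chloroquine plus artemisinin control wells.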 Particulars: P. falciparum 3D7 erythrocytic growth, LDH absorbance, 72 h; at 2 µM; stronger effect = higher value.
For experiment [5], the target named is Calcium-dependent protein kinase 1 (Plasmodium falciparum (isolate 3D7)) (UniProt P62344). In words: PfCDPK1 kinase inhibitors, biochemical, TCAMS library (AID 1159585; cut-off not given, nearly all actives have IC50 up to about 0.98 µM;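 also: inhibitors leave more ATP so luminescence rises with inhibition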). The note with it: recombinant PfCDPK1, Kinase-Glo ATP depletion luminescence. For orientation: Kinase-Glo reads ATP consumption through a luciferase reaction.
Experiment [6] has as its target Plasmodium falciparum protein kinase 6 (PK6, PF3D7_1337100) (UniProt Q8IDW1). In words: PfPK6 kinase inhibitors, biochemical, TCAMS library (AID 1159586). Particulars: recombinant PfPK6, Kinase-Glo ATP depletion luminescence.
In experiment [7] the target is Protein kinase 7 (PK7), Plasmodium falciparum 3D7 (PF3D7_0213400) (UniProt Q7YTF7). The experiment in a line: inhibition of Plasmodium PK7 catalytic activity – biochemical, TCAMS antimalarial set, Kinase-Glo luminescence (AID 1159587). The note with it: recombinant PfPK7, Kinase-Glo ATP depletion luminescence.
The target of experiment [8] is Calcium-dependent protein kinase 4 (Plasmodium falciparum (isolate 3D7)) (UniProt Q8IBS5). The experiment in a line: PfCDPK4 kinase inhibitors, biochemical, TCAMS library (AID 1159588; cut-off not given, nearly all actives have IC50 up to about 0.91 µM). The note with it: recombinant PfCDPK4, Kinase-Glo ATP depletion luminescence.
Sequence of Calcium-dependent protein kinase 4 (Plasmodium falciparum (isolate 3D7)) (Q8IBS5 whole entry, looked up): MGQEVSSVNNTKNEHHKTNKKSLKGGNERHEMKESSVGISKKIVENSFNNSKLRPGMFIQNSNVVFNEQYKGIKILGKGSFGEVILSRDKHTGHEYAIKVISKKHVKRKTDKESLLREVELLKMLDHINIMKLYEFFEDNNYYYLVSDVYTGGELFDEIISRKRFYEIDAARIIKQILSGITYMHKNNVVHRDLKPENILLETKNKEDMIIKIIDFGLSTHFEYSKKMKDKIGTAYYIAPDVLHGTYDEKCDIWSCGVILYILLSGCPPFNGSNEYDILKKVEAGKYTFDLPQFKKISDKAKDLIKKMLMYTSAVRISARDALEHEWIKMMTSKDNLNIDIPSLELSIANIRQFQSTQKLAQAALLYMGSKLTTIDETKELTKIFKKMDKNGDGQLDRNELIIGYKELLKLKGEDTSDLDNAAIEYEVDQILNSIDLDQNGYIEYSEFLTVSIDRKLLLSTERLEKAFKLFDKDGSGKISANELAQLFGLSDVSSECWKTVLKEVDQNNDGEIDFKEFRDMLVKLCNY

Sequence of Protein kinase 7 (PK7), Plasmodium falciparum 3D7 (PF3D7_0213400) (Q7YTF7 1-343): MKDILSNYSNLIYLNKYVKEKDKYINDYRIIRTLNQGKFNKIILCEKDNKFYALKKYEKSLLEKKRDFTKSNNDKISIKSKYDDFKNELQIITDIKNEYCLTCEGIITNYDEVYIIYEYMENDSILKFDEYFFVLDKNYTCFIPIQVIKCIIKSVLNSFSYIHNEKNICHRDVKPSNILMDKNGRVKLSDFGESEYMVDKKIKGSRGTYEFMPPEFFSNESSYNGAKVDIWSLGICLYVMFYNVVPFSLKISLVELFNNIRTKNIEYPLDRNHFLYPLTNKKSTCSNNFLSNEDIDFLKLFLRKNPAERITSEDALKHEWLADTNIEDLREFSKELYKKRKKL
Sequence of Calcium-dependent protein kinase 1 (Plasmodium falciparum (isolate 3D7)) (P62344 whole entry, looked up): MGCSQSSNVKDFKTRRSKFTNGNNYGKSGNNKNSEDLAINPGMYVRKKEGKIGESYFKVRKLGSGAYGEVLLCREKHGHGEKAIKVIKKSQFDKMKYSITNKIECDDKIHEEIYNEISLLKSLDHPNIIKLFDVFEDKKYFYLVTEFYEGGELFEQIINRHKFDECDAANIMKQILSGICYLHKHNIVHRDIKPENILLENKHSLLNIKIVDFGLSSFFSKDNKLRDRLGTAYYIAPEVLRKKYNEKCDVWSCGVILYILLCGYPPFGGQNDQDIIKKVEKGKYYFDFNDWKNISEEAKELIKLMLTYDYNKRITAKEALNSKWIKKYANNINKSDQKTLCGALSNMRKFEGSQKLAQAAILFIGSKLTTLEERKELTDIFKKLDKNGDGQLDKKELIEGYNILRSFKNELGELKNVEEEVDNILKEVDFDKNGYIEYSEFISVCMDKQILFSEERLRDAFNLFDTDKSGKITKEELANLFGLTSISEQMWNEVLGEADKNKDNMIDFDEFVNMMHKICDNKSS
Sequence of Plasmodium falciparum protein kinase 6 (PK6, PF3D7_1337100) (Q8IDW1 1-305): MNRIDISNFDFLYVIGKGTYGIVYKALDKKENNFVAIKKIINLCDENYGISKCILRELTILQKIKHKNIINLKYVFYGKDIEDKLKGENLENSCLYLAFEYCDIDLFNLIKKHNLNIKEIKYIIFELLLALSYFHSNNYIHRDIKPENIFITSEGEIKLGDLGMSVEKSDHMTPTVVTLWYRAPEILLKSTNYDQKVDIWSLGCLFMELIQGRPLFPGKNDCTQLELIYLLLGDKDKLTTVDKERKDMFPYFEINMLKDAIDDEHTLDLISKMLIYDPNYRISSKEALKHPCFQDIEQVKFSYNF
Sequence of L-lactate dehydrogenase (Plasmodium falciparum (isolate CDC / Honduras)) (Q27743 whole entry, looked up): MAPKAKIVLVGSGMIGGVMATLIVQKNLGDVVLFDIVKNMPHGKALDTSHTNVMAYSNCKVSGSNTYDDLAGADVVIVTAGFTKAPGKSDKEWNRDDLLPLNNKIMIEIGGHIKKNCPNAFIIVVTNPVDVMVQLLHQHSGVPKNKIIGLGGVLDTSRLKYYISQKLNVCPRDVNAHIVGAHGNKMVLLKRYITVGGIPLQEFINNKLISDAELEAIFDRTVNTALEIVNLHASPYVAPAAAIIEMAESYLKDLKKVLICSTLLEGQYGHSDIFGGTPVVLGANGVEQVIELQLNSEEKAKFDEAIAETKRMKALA

Regarding `Cn1cncc1CCCN(Cc1ccc(-c2ccc(C(F)(F)F)cc2)cc1)C(=O)Cn1c(CCc2cccc(F)c2F)cc(=O)c2cccnc21`, the values for the growth inhibition in experiment [1] and in experiment [4] were 59% (active) and 85% (active), respectively. For the same compound, the inhibition in experiment [2] was 17%; in experiment [3], -2%. For the same compound, the outcome in experiment [5], in experiment [6], in experiment [7] and in experiment [8] was inactive.

`O=C(/C=C/c1ccc(Cl)c(Cl)c1)NCCCCCN1CC[C@H](NC(=O)/C=C/c2ccccc2)C1`: the growth inhibition was 1% in experiment [1] and 93% (active) in experiment [4]. Also, the values for the inhibition in experiment [2] and in experiment [3] were 10% and 1%, respectively. Besides, the outcome in experiment [5], in experiment [6], in experiment [7] and in experiment [8] was inactive.

For the compound `CN(CCS(C)(=O)=O)Cc1ccc(-c2ccc3ncnc(Nc4ccc(OCc5cccc(F)c5)c(Cl)c4)c3c2)o1`, the results for the growth inhibition in experiment [1] and in experiment [4] were 65% (active) and 101% (active), respectively. The inhibition in experiment [2] is 25%; in experiment [3], -1%. Also, the outcome in experiment [5], in experiment [6], in experiment [7] and in experiment [8] was inactive.

As to `CC(C)CCNCc1c(O)ccc2ccccc12`, the growth inhibition was 51% (active) in experiment [1] and 95% (active) in experiment [4]. Besides, the results for the inhibition in experiment [2] and in experiment [3] were 9% and 2%, respectively. Besides, the outcome in experiment [5], in experiment [6], in experiment [7] and in experiment [8] was inactive.

As to `COc1ccc(OC)c(NC(=O)c2c(-c3c(F)cccc3Cl)noc2C)c1`, the growth inhibition in experiment [1] is 25%; in experiment [4], 94% (active). Also, the inhibition in experiment [2] and in experiment [3] was -1% throughout. Also, the result in experiment [5], in experiment [6], in experiment [7] and in experiment [8] was inactive.

Turning to `Cc1nc2nc(N)nc(N)c2c(C)c1Cc1cccs1`, the results for the growth inhibition in experiment [1] and in experiment [4] were 2% and 95% (active), respectively. In addition, the values for the inhibition in experiment [2] and in experiment [3] were 66% (active) and -1%, respectively. The outcome in experiment [5], in experiment [6], in experiment [7] and in experiment [8] was inactive.

For `CC(C)NCc1ccc(-c2cccc(-c3nc4ccccc4[nH]3)c2)cc1`, the figures for the growth inhibition in experiment [1] and in experiment [4] were 34% and 101% (active), respectively. Further, the inhibition in experiment [2] was 21%; in experiment [3], 0%. For the same compound, the result in experiment [5], in experiment [6], in experiment [7] and in experiment [8] was inactive.

As for `Cc1ccccc1CNc1noc(-c2c(F)cccc2Cl)n1`, the figures for the growth inhibition in experiment [1] and in experiment [4] were 90% (active) and 97% (active), respectively. The inhibition in experiment [2] is 14%; in experiment [3] it was -5%. The outcome in experiment [5], in experiment [6], in experiment [7] and in experiment [8] was inactive.

As to `O=C(N[C@H]1CCN(CCc2ccc(O[C@H]3CCNC3)cc2)C1)c1ccc(Cl)c(Cl)c1`, the growth inhibition in experiment [1] was 5%; in experiment [4] it was 96% (active). Also, the inhibition was 18% in experiment [2] and -3% in experiment [3]. The result in experiment [5], in experiment [6], in experiment [7] and in experiment [8] was inactive.

Take `C[C@H](Nc1c(Nc2ccc3[nH]ccc3c2)c(=O)c1=O)C1CCCCC1`: the figures for the growth inhibition in experiment [1] and in experiment [4] were 11% and 96% (active), respectively. Besides, the inhibition in experiment [2] is 7%; in experiment [3], 6%. Also, the outcome in experiment [5], in experiment [6], in experiment [7] and in experiment [8] was inactive.

For `Cc1cccc2[nH]c(=O)c([N+](=O)[O-])c(O)c12`, the growth inhibition is -2% in experiment [1] and 95% (active) in experiment [4]. In addition, the inhibition in experiment [2] and in experiment [3] was -2% in each case. Besides, the outcome in experiment [5], in experiment [6], in experiment [7] and in experiment [8] was inactive.

`CC(=O)Nc1ccc(OCCN(CC(C)C)c2ccc(C(F)(F)F)c(C#N)c2)c(Cl)c1`: the growth inhibition in experiment [1] was 95% (active); in experiment [4], 96% (active). The inhibition in experiment [2] is 13%; in experiment [3] it was 2%. The outcome in experiment [5], in experiment [6], in experiment [7] and in experiment [8] was inactive.

As for `N#Cc1ccc2c(c1)CCN(CCC1CCC(NC(=O)/C=C/c3cccc4ccccc34)CC1)CC2` (stereo not given), the growth inhibition in experiment [1] was 12%; in experiment [4], 96% (active). For the same compound, the inhibition in experiment [2] is 16%; in experiment [3] it was -6%. For the same compound, the result in experiment [5], in experiment [6], in experiment [7] and in experiment [8] was inactive.

As for `CC(=O)Nc1cccc(C(=O)Nc2ccc(-c3cccc(-c4nc5ccc(C(F)(F)F)cc5[nH]4)c3)cc2)c1`, the figures for the growth inhibition in experiment [1] and in experiment [4] were 85% (active) and 101% (active), respectively. Besides, the inhibition was 81% (active) in experiment [2] and 2% in experiment [3]. The result in experiment [5], in experiment [6], in experiment [7] and in experiment [8] was inactive.

In the case of `Cc1ccccc1-c1nc2c(CN3CCC(O)(c4ccccc4)CC3)c(O)ccc2[nH]1`, the values for the growth inhibition in experiment [1] and in experiment [4] were 61% (active) and 92% (active), respectively. The inhibition in experiment [2] was 27%; in experiment [3], 4%. Also, the result in experiment [5], in experiment [6], in experiment [7] and in experiment [8] was inactive.

On to `O=C(Nc1ccc(OC2CCN(Cc3ccc(F)cc3)C2)cc1)c1ccco1` (stereo not given), for which the growth inhibition is 69% (active) in experiment [1] and 88% (active) in experiment [4]. For the same compound, the results for the inhibition in experiment [2] and in experiment [3] were -3% and -1%, respectively. The result in experiment [5], in experiment [6], in experiment [7] and in experiment [8] was inactive.

With `Cc1cc(NC(=O)CCN2CCN(c3cccc(Cl)c3Cl)CC2)ccc1N1CCN(C(C)C)CC1`, the values for the growth inhibition in experiment [1] and in experiment [4] were 8% and 99% (active), respectively. Further, the inhibition in experiment [2] was 82% (active); in experiment [3], 7%. Further, the outcome in experiment [5], in experiment [6], in experiment [7] and in experiment [8] was inactive.

Take `CCCC(=O)Nc1ccc(Nc2nc(C)cc(N3CCCC3)n2)cc1`: the values for the growth inhibition in experiment [1] and in experiment [4] were 46% and 100% (active), respectively. Also, the inhibition is 31% in experiment [2] and 4% in experiment [3]. In addition, the result in experiment [5], in experiment [6], in experiment [7] and in experiment [8] was inactive.

Consider `COc1ccc(NC(=O)[C@H](Cc2ccccc2)Nc2nc(NCCN3CCCC3)ncc2C)cc1`, for which the growth inhibition in experiment [1] was 9%; in experiment [4], 89% (active). Moreover, the inhibition is 26% in experiment [2] and 1% in experiment [3]. Further, the result in experiment [5], in experiment [6], in experiment [7] and in experiment [8] was inactive.

Take `CC(C)Oc1ccc(CCCON2C(N)=NC(N)=NC2(C)C)cc1`: the growth inhibition is 94% (active) in experiment [1] and 96% (active) in experiment [4]. In addition, the inhibition in experiment [2] is 66% (active); in experiment [3], 0%. Moreover, the outcome in experiment [5], in experiment [6], in experiment [7] and in experiment [8] was inactive.
